Rows were chosen to be rich in hits. Some 10% of all compounds tested hit in one or more screens of this group.
Sfp PPTase inh: qHTS Assay for Inhibitors of Bacillus subtilis Sfp phosphopantetheinyl transferase (PPTase) | 4'-phosphopantetheinyl transferase ffp (Bacillus subtilis), Q9F4F7 | Biochemical Sfp PPTase activity, qHTS | Potency, µM, without a hit: largest response in the series, negative = inhibition, usual class: inhibitors | 310,000 tested, 3.5% active | AID 1490, 2009;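 further: the enzyme is Sfp with the accession as filed and its product quenches rhodamine fluorescence; potency means the concentration at half of the fitted maximal effect; 0% = enzyme reaction without inhibitor and -100% = no enzyme wells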
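Reaction rates are the 30-min fluorescence difference (ex 525, em 598 nm) in wells containing 15 nM Sfp, 5 uM rhodamine-CoA and 12.5 uM BHQ-2-YbbR at pH 7.6 with 10 mM MgCl2.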
CCT chaperon mod: High-Throughput Screening for Modulators of Cytosolic Chaperonin Activity. AID 651819, 2012. activity change, % (no concentration beside the values), hits read low. 360,000 tested, 0.3% active. purified chaperonin ATPase assay, HTRF ADP detection, 30 min; in the data active means activity change below about -30%
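We incubate TRiC, 40 or 20 nM final, with library compounds at 76 uM and 10 uM ATP for 30 min at 37 °C. ADP formed is detected with Transcreener HTRF reagents after 30 min at room temperature.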
G9a inh: qHTS Assay for Inhibitors of Histone Lysine Methyltransferase G9a; Potency, µM (series often up to 102 µM), without a hit: at the top dose activity, negative = inhibition, most hits filed as inhibitors; AID 504332, 2011; G9a H3K9 monomethylation, AlphaScreen, 2 h; Histone-lysine N-methyltransferase EHMT2 (Homo sapiens), Q96KQ7; 350,000 tested, 8.8% active; further: potency means the concentration at half of the fitted maximal effect; nearly all actives have a fitted effect of over 75% in size
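Readings reflect AlphaScreen signal from monomethyl-H3K9 antibody detection. HMT at 20 nM; substrate b-H3K9 500 nM; cofactor SAM 20 uM; 2 h RT reaction; compounds tested as titrations in qHTS with 15 min preincubation.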
VDR inh: Inhibitors of the vitamin D receptor (VDR): qHTS; AID 504847, 2011; VDR-SRC2-3 peptide fluorescence polarization, 2 h; 400,000 tested, 0.93% active; Vitamin D3 receptor (Homo sapiens), P11473; Potency, µM, for the others: max response, negative = inhibition, usual class: inhibitors; further: potency means the concentration at half of the fitted maximal effect
Target sequence (P11473 whole entry, looked up): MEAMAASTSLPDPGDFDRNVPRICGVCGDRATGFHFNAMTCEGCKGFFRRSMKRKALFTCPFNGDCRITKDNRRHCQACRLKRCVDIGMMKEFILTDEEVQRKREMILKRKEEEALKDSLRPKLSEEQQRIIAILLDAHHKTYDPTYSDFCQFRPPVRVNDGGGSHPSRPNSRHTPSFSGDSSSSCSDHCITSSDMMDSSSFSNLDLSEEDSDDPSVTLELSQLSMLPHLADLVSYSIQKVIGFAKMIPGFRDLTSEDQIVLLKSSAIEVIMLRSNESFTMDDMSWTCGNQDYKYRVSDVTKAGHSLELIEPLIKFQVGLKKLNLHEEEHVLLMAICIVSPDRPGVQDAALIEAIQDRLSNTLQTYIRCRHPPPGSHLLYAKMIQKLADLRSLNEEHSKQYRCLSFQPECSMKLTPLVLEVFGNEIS
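Inhibition of the VDR/SRC2-3 peptide interaction is quantified by fluorescence polarization. Compounds (23 nl, pintool) incubate with the reagents for 2 hours at ambient room temperature.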
Mm-Cpn inhibitor: Inhibitors of TCP-1 ring complex (TRiC) of Methanococcus maripaludis (MmCpn): qHTS; Chaperonin Mm-Cpn (Methanococcus maripaludis); purified Mm-Cpn ATPase, ADP Transcreener TR-FRET; Potency, µM (series often up to 76.9 µM), inactives show at the top dose activity, negative = inhibition, most hits filed as inhibitors; 330,000 tested, 0.031% active; further: potency means the concentration at half of the fitted maximal effect; nearly all actives have a fitted effect of over 80% in size
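ATPase turnover read by TR-FRET ADP competition (Eu cryptate antibody/ADP-d2, 665/590 nm): 10uM ATP final, 25nM Mm-CPN final, 30 min 37degC after 10-min compound preincubation, pH 7.4 Tris/KCl/MgCl2/DTT buffer.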
PLK1 PBD block: qHTS for Inhibitors of PLK1-PDB (polo-like kinase 1 - polo-box domain): Primary Screen. Serine/threonine-protein kinase PLK1 (Homo sapiens), P53350. Plk1 PBD binding of FITC phosphopeptide, fluorescence polarization. 360,000 tested, 2.8% active. Potency, µM, without a hit: max response, negative = inhibition, usual class: inhibitors; further: potency means the concentration at half of the fitted maximal effect; series mostly up to about 57 µM; nearly all actives have a fitted effect of over 65% in size
* marks the source's active call; other numbers are inactive results; ? = inconclusive; . = not tested or not shown; [ ] = dose if it differs, or a comment. Unless noted, the call rests on the fitted dose curve; in most records, active means well fitted curve in the direction sought with a large enough effect; inconclusive means small, poorly fitted or top-dose-only effect, or another doubt; inactive means no such curve, though single readings can be large; an effect the other way counts as inactive or inconclusive. Unless noted, on the % scale 0 is the no-effect control and ±100 the full control effect.

SMILES	Sfp PPTase inh	CCT chaperon mod	G9a inh	VDR inh	Mm-Cpn inhibitor	PLK1 PBD block
C=Cc1c(C)c2cc3nc(cc4[nH]c(cc5nc(cc1[nH]2)C(C)=C5CCC(=O)O)c(CCC(=O)OC)c4C)[C@@]1(C)C3=CC=C(C(=O)OC)[C@H]1C(=O)OC (tested in a mixture with another compound)	?	.	329%[12.7 µM]	1.1µM*	.	.
Cc1ccn2c(=S)[nH]nc2c1	.	2	.	.	.	-16%
Cn1[nH]c2c(c1=O)[C@H](c1ccc(F)cc1)O[C@H](CCc1ccccc1)C2	.	-1	.	.	.	19µM*
COc1ccc(NC(=O)CSc2nccn2-c2ccccc2)c(OC)c1	23%	-2	?	5%	-3%	-4%
CCN(CC)c1ccc(NC(=O)c2cnn(CC)c2)cc1	-9%	-1	16µM*	-3%	-2%	7%
CCN(C[C@H]1N[C@@](C)(C(=O)OC)[C@H]2C(=O)N(Cc3ccccc3)C(=O)[C@@H]12)C(=O)Nc1ccc(F)cc1	.	0	.	15%	-1%	-10%
CC(=O)Nc1ccc(Nc2ncnc3c2c(-c2ccccc2)cn3-c2ccc(C)c(Cl)c2)cc1	.	.	2%[59 µM]	14%	.	.
CCc1ccc2occ(CC(=O)N(Cc3ccccc3)C3CCS(=O)(=O)C3)c2c1 (configuration not stated)	.	.	-10%[59 µM]	8%	.	.
O=C(NCCCc1ccccc1)c1cccc(NC(=O)C2CC2)c1	.	-5	.	9%	.	-13%
Cc1ccc(NC(=O)N2CCc3c(sc4c3CCCC4)C2c2ccccc2)cc1F (configuration not stated)	.	.	-2%[12.7 µM]	-6%	.	.
CC(C)CN(CC(C)C)C(=O)C1CCCN(S(=O)(=O)c2ccc3c(c2)oc(=O)n3C)C1 (configuration not stated)	.	.	8%[59 µM]	-15%	.	.
Cc1ccc(-c2cn3c(n2)sc2cc(C(=O)NC4CCCCCC4)ccc23)c(C)c1	.	.	-1%[59 µM]	14%	.	.
COc1ccc2c(c1)NC(c1ccc(OCC(C)C)cc1)=NC(c1ccncc1)=N2	.	.	-29%[59 µM]	14%	.	.
Cc1nnc(NC(=O)c2cc(-c3ccco3)nc3ccccc23)s1	.	.	40µM*	.	-5%	.
Cc1ccccc1CN(C)CC(=O)NC(C)CCc1ccccc1 (configuration not stated)	16%	-94*	0%	-3%	0%	-14%
CCc1ccc2nc(N(CCN(C)C)C(=O)c3ccc4ncsc4c3)sc2c1	-25%	0	10µM*	71µM*	3%	-30%
Cc1ccc2oc(=O)c3cnn(CC(=O)N4CCN(c5ccc(F)cc5)CC4)c3c2c1	.	.	-1%[59 µM]	-29%	.	.
CCOC(=O)c1cnc(SC2CC(=O)N(c3cccc(OC)c3)C2=O)nc1N (configuration not stated)	-5%	0	35µM*	-1%	-1%	-16%
O=C(CN1C(=O)c2ccccc2S1(=O)=O)Nc1ccc(S(=O)(=O)N2CCCC2)cc1	4%	1	39%[59 µM]	8%	-1%	-1%
COCCNc1ccc(N2C(=O)C3CCCCC3C2=O)cc1[N+](=O)[O-] (configuration not stated)	22%	-1	?	-15%	-4%	6%
Cc1cccc(OCc2n(CC(=O)OC3CC(C)CCC3C(C)C)c3ccccc3[n+]2C)c1 (configuration not stated)	25µM*	1	-5%	-5%	-4%	-12%
C=C1CCN(C(Cc2ccccc2)C(=O)NCc2ccc(Cl)c(Cl)c2)S(=O)(=O)c2ccccc21 (configuration not stated)	-18%	.	.	9%	.	.
CC(NC(=O)Cn1ccsc1=N)C12CC3CC(CC(C3)C1)C2 (configuration not stated)	6%	2	-7%	-21%	2%	7.5µM*
CSc1nnc(Cn2c(=O)sc3ccccc32)n1-c1ccccc1C	.	-2	.	50µM*	.	19µM*
COc1ccc(NC(=O)C(Cc2ccccc2)NS(=O)(=O)c2ccc3c(c2)oc(=O)n3C)c(OC)c1 (configuration not stated)	.	.	21%[59 µM]	6%	.	.
CCCCCCCCNC(=S)NCCN1CCCCC1	-27%	0	45µM*	-7%	?	-10%
Nc1nc(NCc2ccco2)nc(N2CCN(Cc3ccccc3)CC2)c1[N+](=O)[O-]	1%	0	35µM*	3%	1%	2%
O=C(O)C1CCC(NSc2ccccc2[N+](=O)[O-])CC1 (configuration not stated)	1%	-1	?	28µM*	2%	2.4µM*
